Screening results deposited in PubChem BioAssay by National Center for Advancing Translational Sciences (NCATS).
A selection: hits, their analogues and other compounds. The true share with any hit is near 0.68%.
TbPYK inhibitor = inhibitors of Trypanosoma brucei pyruvate kinase; Q57TT1; TbPYK enzyme, Kinase-Glo Plus ATP luminescence, 45 min; Potency, µM (doses to about 76.8 µM), without a hit: top-dose activity, negative = inhibition, hits mostly inhibitors; hit rate 0.12% among 410,000; AID 624173; note: nearly all actives have a fitted effect of over 50% in size
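Activity of T. brucei pyruvate kinase was followed by Kinase-Glo Plus luminescence after the enzyme reacted 45 min at room temperature with 130 uM ADP (final) and substrate. Test compounds were added before ADP at multiple concentrations.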
LmPK inhibitor = blocks Leishmania mexicana pyruvate kinase activity | Q27686 | purified LmPK, Kinase-Glo ATP luminescence, 1 h | Potency, µM (highest dose often 57.5 µM), for inactives: at the highest dose activity change, negative = inhibition, most hits filed as inhibitors | hit rate 0.37% among 290,000
Target sequence (Q27686 whole entry, looked up): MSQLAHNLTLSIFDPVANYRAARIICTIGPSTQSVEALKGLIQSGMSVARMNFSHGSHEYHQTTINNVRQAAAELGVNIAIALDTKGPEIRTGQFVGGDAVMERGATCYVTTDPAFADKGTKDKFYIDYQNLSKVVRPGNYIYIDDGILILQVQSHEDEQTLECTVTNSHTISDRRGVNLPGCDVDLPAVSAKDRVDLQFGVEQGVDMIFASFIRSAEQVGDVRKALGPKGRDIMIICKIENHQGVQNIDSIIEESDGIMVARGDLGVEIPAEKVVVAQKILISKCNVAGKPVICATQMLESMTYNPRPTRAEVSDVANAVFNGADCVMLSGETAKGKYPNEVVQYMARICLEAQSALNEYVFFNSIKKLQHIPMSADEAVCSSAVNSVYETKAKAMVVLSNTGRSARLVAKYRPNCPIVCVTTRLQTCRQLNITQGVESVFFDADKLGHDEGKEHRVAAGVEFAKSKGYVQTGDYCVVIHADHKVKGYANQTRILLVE
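In 50 mM imidazole pH 7.2 with 7 mM MgCl2, LmPK (0.1 nM) turned over PEP (0.5 mM) and ADP (0.1 mM) for 1 h at room temperature. Luciferase read-out of ATP.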
RE007 growth inh = less growth of the S. pombe RE007 Vpr strain. S. pombe RE007 Vpr strain, BacTiter-Glo ATP luminescence, 24 h. Potency, µM (highest dose often 92.2 µM), without a hit: at the top dose activity change, negative = less growth, usual class: inhibitors. hit rate 0.21% among 360,000. AID 651644; active = well fitted falling curve with a large enough effect; inconclusive = small, poorly fitted or top-dose-only effect; inactive = no such curve, though single readings can be large or run the other way; note: nearly all actives have a fitted effect of over 50% in size
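Fission yeast RE007 carrying one integrated HIV-1 vpr copy, seeded at OD 0.01 in PMG+AL medium with 23 nL pinned compound. Grown 24 h at 30 degrees; viability read by BacTiter-Glo luminescence after 5 min.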
AMA1 RON2 block = disrupts binding of P. falciparum AMA1 to RON2. hit rate 0.2% among 360,000. AlphaScreen AMA1-biotinylated RON2 peptide binding. Potency, µM (series often up to 58.2 µM), inactives show at the top dose activity change, negative = inhibition, actives largely listed as inhibitors. AID 720542;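 note: 0% = vehicle wells and -100% = peptide control; nearly all actives have a fitted effect of over 45% in size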
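AMA1 (3D7) with his tag at 25 nM final met compounds first, then biotinylated RON2 peptide at 25 nM; detection used donor plus acceptor beads, 10 µg/mL apiece, read by AlphaScreen after 30 min at room temperature.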
The depositor's hits bear a star; ? = inconclusive; nt = not tested or not shown; [ ] = another dose, or the depositor's remark. Unless noted, calls come from the whole dose curve; as a rule, active = well fitted curve in the direction sought with a large enough effect; inconclusive = small, poorly fitted or top-dose-only effect, or another doubt; inactive = no such curve, though single readings can be large; an effect the other way counts as inactive or inconclusive. Unless noted, % is set by controls: 0 for no effect and ±100 for the full control effect; potency is the fitted concentration of half-maximal effect.

SMILES | TbPYK inhibitor | LmPK inhibitor | RE007 growth inh | AMA1 RON2 block
O=Cc1ccc(-c2nc3ccccc3s2)o1 | -13% | 16µM* | -10% | -12%
COCCCNc1nc2nonc2nc1N1CCN(Cc2cccc(C)c2)CC1 | 4% | 3% | 14% | 38%
COC(=O)Sc1nnc(-c2ccc(Br)cc2)o1 | nt | -12% | nt | nt
COc1cc(OC)c(C2CC(=O)N3CN(c4ccccc4C)CSC3=C2C#N)cc1OC (stereo not given) | nt | 5% | nt | nt
O=S(=O)(NN=C1CCCCCC1)c1ccccc1 | 8% | -10% | -2% | 6%
Cc1ccc(-n2c(CC#N)n[nH]c2=S)c(C)c1 | ? | ? | -3% | 63%
O=S(=O)(NCCc1cn2ccccc2n1)c1ccc(-c2ccccc2)cc1 | 0% | -8% | 2% | -16%
Cc1ccc(-n2c(Cc3ccccc3)n[nH]c2=S)c(C)c1 | 10µM* | -12% | -23% | 47%
O=C(Nc1ccc2c(c1)OCO2)c1ccc(Br)o1 | -4% | 22µM* | 9% | 3%
Cc1ccc(N2C(=O)CC(Sc3nc4ccccc4o3)C2=O)cc1Cl (stereo not given) | -1% | 1% | 10µM* | 6%
CCCCN1C(=O)NC2NC(=O)NC21 (stereo not given) | -3% | -4% | 5% | 3.5µM*
O=C1c2cccc3cccc(c23)C(=O)N1CCCc1n[nH]c(=S)n1-c1ccccc1 | 7.1µM* | -5% | 1% | 34%
Cn1nc(C(=O)NCc2cccs2)c2ccccc2c1=O | 5% | 3% | 17% | -1%
Cc1ccc2c(c1)c1c(n2C)-c2[nH]ncc2CC1 | 0% | 4% | 20µM* | 3%
CSc1ccccc1NC(=O)Nc1ccccc1 | -3% | ? | -19% | 5%
O=[N+]([O-])c1ccccc1Nc1ccccc1[N+](=O)[O-] | -4% | nt | 2% | -25%
CCCN1/C(=C2/SC(=S)N(CC)C2=O)C=Cc2ccccc21 | -4% | ? | 10% | 3.2µM*
CCC(=O)N(CC)C1=C(O)c2ccccc2C(=O)C1=O | ? | 25µM* | ? | -16%
C/C(=N/NC(=O)c1cccs1)c1c(C)[nH]n(-c2nc3ccccc3s2)c1=O | ? | 20µM* | ? | 70%
Cc1cc(C)c2c(N)c(C(=O)c3ccc(Cl)c(Cl)c3)sc2n1 | 4% | 1% | -7% | 1%
COc1cc(C(=O)Sc2ccc(C)cc2)cc(OC)c1OC | 1% | 0% | -9% | 11%
CN(C)CCCC(=O)c1ccc2c(c1)OCO2 | -3% | 2% | -8% | -2%
CCN1/C(=C2\C(=O)N(C)C(=S)N2C)C=Cc2cc(C)ccc21 | -25% | 16µM* | -19% | -7%
CN1CC(C(=O)c2ccccc2)C(c2ccccc2)C1 (stereo not given) | -3% | 2% | 0% | -7%
CCc1ccc(C2=NN(C(C)=O)C(c3ccco3)C2)cc1 (stereo not given) | -5% | 16µM* | -21% | -2%
SMILES | TbPYK inhibitor | LmPK inhibitor | RE007 growth inh | AMA1 RON2 block
O=C(CCl)c1ccc2c(c1)CCN2C(=O)C1CC1 | nt | -1% | nt | nt
CC(=O)NC(=S)Nc1ccc(NC(=O)c2cccs2)cc1 | -7% | -5% | 10% | -12%
Cn1cc(CNC(=O)/C=C/c2ccc(Cl)cc2)cn1 | 9% | -1% | 2% | -4%
COc1nc(C)ccc1-c1noc(-c2ccccn2)n1 | -5% | 22µM* | 1% | 19%
COc1ccc(C2CC(=O)N3CN(c4ccccc4F)CSC3=C2C#N)cc1OC (stereo not given) | 3.2µM* | 6% | -2% | 22%
O=C(N/N=C/c1ccccc1)c1n[nH]c2c1CCCC2 | 2% | -9% | 15% | 5%
Nc1ncnc2nc(SCCOc3ccc(Cl)cc3)[nH]c12 | -2% | -1% | -8% | 24%
COc1ccc(-c2cc3nc4n(c(=O)c3s2)CCC4)cc1 | -3% | 7.1µM* | -12% | 1%
CN(C(=O)CSc1nnc(-c2ccc([N+](=O)[O-])cc2)o1)C1CCCCC1 | -8% | nt | nt | nt
CC(=NNC(=S)N1CCN(c2ccccn2)CC1)c1ccccn1 | -19% | nt | -16% | 14%
CCOC(=O)C1=C(C)N(C)C(=O)NC1c1cccc(O)c1 (stereo not given) | -4% | 1% | -4% | 40%
O=C(O)C1=NN(c2cc(Cl)c(S(=O)(=O)O)cc2Cl)C(=O)C1 | 5% | nt | 12% | 2.8µM*
N/C(=N\OC(=O)c1cccc(F)c1)c1ccccc1 | -25% | 16µM* | -28% | 65%
COc1ccc(-c2cn3cc(C)ccc3n2)cc1OC | -8% | 16µM* | ? | -13%
CCc1c(C)c(C#N)c2[nH]c3ccccc3n2c1=S | 14µM* | ? | -10% | 27%
Cc1nnc(NC(=O)c2ccccc2C(=O)O)s1 | -9% | 3% | 12% | -1%
Cc1ccc2nc(NC(=O)c3ccccn3)sc2c1 | -15% | -25% | ? | 76%
COc1ccccc1-n1c(-c2ccc(NS(C)(=O)=O)cc2)n[nH]c1=S | ? | 7.9µM* | 0% | 3%
O=C(Nc1ccccc1-c1ccccc1)c1cnccn1 | -2% | 5% | -10% | 19%
CN1/C(=C\C=C2/SC(=S)N(CC(=O)O)C2=O)C(C)(C)c2ccccc21 | -11% | -28% | 24% | 20µM*
O=C(Nc1cccc(C(F)(F)F)c1)c1cccnc1N1CCN(c2ccccc2)CC1 | 2% | 2% | 1% | 30µM*
S=c1[nH]nc(-c2cc(-c3ccco3)[nH]n2)n1-c1ccccc1 | ? | 13µM* | 22% | 89%
CN(C)c1ccc(N/C=C/C(=O)c2ccccc2)cc1 | ? | 5.6µM* | -14% | ?
CN(C)C(=O)CSc1nnc([C@H](Cc2ccccc2)NC(=O)OC(C)(C)C)o1 | -13% | -2% | 4% | 16%
COc1ccc(C2/C=C\CN(Cc3ccc(N(C)C)cc3)CC(=O)N2Cc2ccc(F)cc2)cc1 (stereo not given) | -2% | 3% | -4% | 16µM*
N/N=C(/Cc1nc2ccccc2[nH]1)c1ccc([N+](=O)[O-])cc1 | 4% | -4% | 13µM* | 73%
O=C1CC(SCc2nc3ccccc3[nH]2)C(=O)N1c1ccc(F)c(Cl)c1 (stereo not given) | nt | 5% | -5%[3.69 µM] | 87%
CC(=O)C1=C(C)NC(SCC(=O)c2ccccc2)=C(C#N)C1c1ccco1 (stereo not given) | nt | 9% | nt | nt
CCOc1ccc2nc(NC(=O)c3ccoc3C)sc2c1 | ? | 13µM* | 10µM* | 14%
